KDM5B inh: blocks human KDM5B histone demethylase activity; Potency, µM (top dose mostly 57.7 µM), usual class: inhibitors; 220,000 compounds, 2.6% hits; KDM5B demethylase, FDH-coupled NADH fluorescence (FDH is formaldehyde dehydrogenase); Q9UGL1; active = well fitted inhibition curve with a large enough effect; note: nearly all actives have a fitted effect of over 70% in size
Target sequence (Q9UGL1 whole entry, looked up): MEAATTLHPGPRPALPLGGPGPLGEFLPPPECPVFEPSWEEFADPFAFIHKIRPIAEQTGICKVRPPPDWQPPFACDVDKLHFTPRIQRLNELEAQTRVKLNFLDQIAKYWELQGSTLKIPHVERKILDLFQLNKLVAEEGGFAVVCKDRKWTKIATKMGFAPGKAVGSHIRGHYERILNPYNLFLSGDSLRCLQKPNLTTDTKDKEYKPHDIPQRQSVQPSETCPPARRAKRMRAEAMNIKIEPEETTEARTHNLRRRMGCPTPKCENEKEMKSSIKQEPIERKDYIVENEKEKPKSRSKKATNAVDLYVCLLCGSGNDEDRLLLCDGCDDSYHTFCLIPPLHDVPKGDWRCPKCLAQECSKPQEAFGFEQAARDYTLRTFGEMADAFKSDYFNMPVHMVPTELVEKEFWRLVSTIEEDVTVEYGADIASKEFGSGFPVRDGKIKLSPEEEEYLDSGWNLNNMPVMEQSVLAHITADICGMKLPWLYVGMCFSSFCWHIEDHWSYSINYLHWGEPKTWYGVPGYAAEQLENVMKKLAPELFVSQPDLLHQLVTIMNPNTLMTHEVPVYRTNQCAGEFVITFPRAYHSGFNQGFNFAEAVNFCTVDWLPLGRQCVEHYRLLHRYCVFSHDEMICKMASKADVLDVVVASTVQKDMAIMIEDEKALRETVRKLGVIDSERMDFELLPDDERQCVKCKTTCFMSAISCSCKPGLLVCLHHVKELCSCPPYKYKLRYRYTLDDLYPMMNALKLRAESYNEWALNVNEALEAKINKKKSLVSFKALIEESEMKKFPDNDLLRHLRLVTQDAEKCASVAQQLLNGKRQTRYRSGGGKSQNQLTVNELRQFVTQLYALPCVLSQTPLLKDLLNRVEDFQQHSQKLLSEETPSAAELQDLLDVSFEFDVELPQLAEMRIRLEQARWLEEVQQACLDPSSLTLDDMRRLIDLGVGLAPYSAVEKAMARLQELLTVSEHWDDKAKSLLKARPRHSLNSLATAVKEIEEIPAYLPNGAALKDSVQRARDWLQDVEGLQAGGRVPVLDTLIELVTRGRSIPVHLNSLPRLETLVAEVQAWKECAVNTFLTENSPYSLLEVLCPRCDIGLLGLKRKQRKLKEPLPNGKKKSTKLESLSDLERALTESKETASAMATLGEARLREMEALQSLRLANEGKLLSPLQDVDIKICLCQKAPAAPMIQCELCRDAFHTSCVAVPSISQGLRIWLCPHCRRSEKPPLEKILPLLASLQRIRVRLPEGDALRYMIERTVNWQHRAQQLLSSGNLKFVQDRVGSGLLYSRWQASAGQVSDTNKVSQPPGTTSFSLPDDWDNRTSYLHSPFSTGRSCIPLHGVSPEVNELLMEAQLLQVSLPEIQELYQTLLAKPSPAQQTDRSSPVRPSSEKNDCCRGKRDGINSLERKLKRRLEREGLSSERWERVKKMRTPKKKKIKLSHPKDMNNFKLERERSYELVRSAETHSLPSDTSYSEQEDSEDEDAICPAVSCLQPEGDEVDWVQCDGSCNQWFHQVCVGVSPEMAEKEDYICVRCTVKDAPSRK
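qHTS format, multiple compound concentrations. Buffer 50 mM HEPES pH 7.5/0.01% Tween-20; 200 nM KDM5BΔAP final; 10 min compound preincubation; substrate-mix levels 12.5 µM peptide, 25 µM α-KG, 0.25 mM NAD⁺; 30 min RT; ΔRFU.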
Each line names hits and unclear results; the compound was inactive in the other large screens. The full list was thinned out, with hits kept by preference.

COC(=O)CNC(=O)c1ccc2ccccc2c1	none
COc1ccccc1NC(=O)COc1nc(C(C)C)c2c(c1C#N)CCCC2	none
COCCNC(=O)c1ccc2c(c1)N(C)C(CC(=O)Nc1ccccc1)CO2 (centres undefined)	KDM5B inh 32µM
O=C(NCc1ccccc1F)c1cc(Br)cn2ccnc12	KDM5B inh 22µM
CC(=O)NCCNC(=O)c1cc2cc(C)ccc2nc1C	none
CCOC(=O)c1cc(NC(=O)c2cccc(C)c2)c(=O)n2c1oc1ccccc12	none
COc1ccc(NC(=O)c2ccc3c(c2)OCCN(CCC(F)(F)F)C3)cn1	none
COc1cc2c(cc1OC)C(C[C@H]1CN(C(=O)C(C)(C)C)CC[C@H]1CC(=O)O)=NCC2	none
COc1cccc(-c2noc(N3CCCC3)n2)c1OC	none
O=C(NCc1cccnc1)C1CCC(c2ccc(Cl)cc2)CC1 (centres undefined)	none
COc1ccc(-c2ccccc2NC(=O)C2CCCN(Cc3ccccc3O)C2)cc1 (centres undefined)	none
CCOC(=O)c1nc2ccccc2c(-c2ccccc2)c1C	none
O=C(CCc1cc2ccccc2[nH]c1=O)N1CCCCC1	none
O=c1cc(N2CCOCC2)oc2c(NCc3ccc(F)cc3)nccc12	KDM5B inh 35µM
COc1ccc(C)cc1NC(=O)N1CCCC(Cn2c(C3CC3)nc3cccnc32)C1 (centres undefined)	none
CCC1=C(C(=O)OC)C(c2ccccc2F)N2C(CC(=O)NCC3CCCO3)=CSC2=N1 (centres undefined)	none
O=C(OCC1C(COC(=O)c2ccccc2Cl)C1(Cl)Cl)c1ccccc1Cl (centres undefined)	none
CCCc1nc(C(=O)NCC2CCN(Cc3ccc(C)o3)CC2)cs1	none
Cc1ccc(CNC(=O)C2(C)CN(S(C)(=O)=O)CC(=O)N2c2ccc(Cl)cc2)cc1 (centres undefined)	none
CCOc1ccc(C(=O)Nc2cccc(-c3nc4ccccc4o3)c2)cc1[N+](=O)[O-]	none
Cc1cccc(OCC2(CNC(=O)c3cc(C)nn3C)C[C@@H](O)[C@@H](O)C2)n1 (some centres undefined)	KDM5B inh 32µM
O=C(NCCCN1CCCC1)c1ccc(-c2ccc(N3CCCCC3)nc2)cc1	KDM5B inh 22µM
CC(=O)c1ccc(NC(=O)c2ccccc2SC(C)C)cc1	none
COc1ccc(Cl)cc1C(=O)NC1CCN(c2cc(-c3cccs3)[nH]n2)CC1	none
CCN(CC)S(=O)(=O)c1ccc(NS(=O)(=O)c2ccccc2)cc1	none
C[C@@]1(O)CCN(C(=O)CCc2ccc(-c3cccs3)o2)C[C@@H]1O	KDM5B inh 12.6µM
Cc1cccc(N2Cc3c(ncnc3N3CCOCC3)CN(C)C2=O)c1	none
Cc1ccc2oc(=O)n(CCNC(=O)Nc3ccc4c(c3)OCCO4)c2c1	none
CCc1cccc(NC(=O)Cn2nc3ccc(S(=O)(=O)C(C)(C)C)nn3c2=O)c1	none
CNC(=O)NC(=O)C(C)Oc1ccc2ccc(=O)oc2c1 (centres undefined)	none
Clc1ccc(Nc2ncc(-c3cccnc3)c3c2OCC3)cc1	KDM5B inh 31.6µM
COCCNC(=O)C[C@@H]1c2nc(-c3ccccc3)sc2C[C@@H]2[C@](C)(CO)[C@H](O)CC[C@]21C	KDM5B inh 28µM
COc1cccc(C(=O)N2CCC(N3C[C@H](O)C[C@H]3C(=O)N3CCN(c4ccccc4)CC3)CC2)c1	none
Cc1ccc(NC(=S)NCC(C)(C)N2CCOCC2)cc1C	none
O=C1Cc2cc(C(=O)CSc3nnc(-c4ccncc4)o3)c(Cl)cc2N1	none
Cc1ccc(OCc2nc(C3CCCN3C(=O)NC(C)C)no2)cc1 (centres undefined)	none
Cc1ccc(C(=O)NCCOc2nonc2C)cc1N1CCNC1=O	none
O=C1[C@H]2CC[C@H](CN(Cc3cccc(N4CCOCC4)c3)C2)N1CC1CCC1	none
C#CCNC(=O)[C@H]1C[C@@H](O)[C@H](O)[C@@H]2N=C(Nc3cccc4ccccc34)S[C@@H]21	KDM5B inh 8.9µM
CN(CCCNC(=O)c1cnc2ccccc2n1)S(C)(=O)=O	none
O=C(Nc1ccccc1)c1cc2n(n1)CC(c1ccc(Br)cc1)OC2 (centres undefined)	KDM5B inh 31.6µM
O=C(N[C@H]1CCN2C(=O)N(c3ccccc3)C(=O)[C@@H]2C1)c1cccnc1	none
COc1ccc(/C=C2\Oc3cc(OS(C)(=O)=O)ccc3C2=O)cc1OC	none
C[S+](=O)([O-])CCn1ncc2cc(OCC3CCN(C(=O)c4cccc(F)c4F)CC3)ccc21	none
CN(C)Cc1cn2c(=O)n(C)cc(-c3ccccc3Oc3ccccc3)c2n1	none
Cc1ccc(-n2ncc(C(=O)N3CCCC3)c2-n2cccc2)cc1	none
CCC(C)NC(=O)c1cc(-c2ccc3c(c2)OCO3)nc2ccccc12 (centres undefined)	none
COc1ccc(NC(=O)Cn2nc3c(cc2=O)CCCC3)cn1	none
COc1ccc(C(=O)N2CCCN(c3nnc4ccc(Cl)cn34)CC2)cn1	KDM5B inh 22µM
COc1ccc(C2Cn3nnc(-c4nc(-c5ccccc5Br)no4)c3CO2)cc1 (centres undefined)	none
Cc1cc(C)c(CNC(=O)c2nc(-c3cccc(CO)c3)cc3c2ccn3C(C)C)c(=O)[nH]1	none
C[C@@H](NC(=O)C1CC1)c1onc(-c2ccc(F)cc2)c1C(=O)O	none
CN(C)C1(CNC(=O)C2CCN(C(=O)c3ccc(F)cc3)CC2)CCCCCC1	none
COCCNC(=O)c1c(-c2ccc(F)cc2)noc1[C@H](C)O	none
COCCN1CCCC2(CCN(C(=O)c3ccccc3)C2)C1 (centres undefined)	none
COc1ccc(C(=O)N(Cc2ccc(N(C)C)cc2)CC2CCCO2)cc1 (centres undefined)	none
CSCC[C@@H]1NC(=O)c2cc(NC(=O)c3ccc(-n4cnnn4)cc3)ccc2NC1=O	none
CC(=O)N1Cc2ccccc2CC2(CCCN(Cc3ccccc3)C2)C1 (centres undefined)	none
CSc1cccc(NC(=O)c2cc3c(N4CCSCC4)nc(C)cn3n2)c1	KDM5B inh 25µM
CCN(Cc1ccc(C(=O)NC)cc1)Cc1ccco1	none
Clc1ccccc1C1(c2ccnc(C3CCCC3)n2)CCNCC1	none
Cc1ccc(N2CC(c3noc(-c4ccncc4)n3)CC2=O)cc1 (centres undefined)	none
O=C(NCc1nc(-c2ccc(F)cc2)no1)C1CC(=O)N(Cc2ccccn2)C1 (centres undefined)	none
Cc1cc(-c2cc3c(cn2)N(C)CCN(C)C3)ccn1	KDM5B inh 32µM
COc1ccccc1N1CCN(CC[C@H]2CN(C(=O)Nc3ccccc3)CC[C@H]2CC(=O)O)CC1	none
COc1ccccc1-c1cc(C(=O)NC2CC2)c2cnn(C)c2n1	none
COc1ccccc1-c1nc(C(=O)N2CCOCC2)n2ccncc12	KDM5B inh 100µM
O=C(Nc1cccc(-c2nnnn2C2CC2)c1)c1c2c(nc3ccccc13)CCC2	none
COc1ccc(OC2CCN(C(C)=O)CC2)c(C(=O)NCCc2c(C)n[nH]c2C)c1	KDM5B inh 28µM
Cc1cccc(-n2ncc3c(NC4CCCCCCCCCCC4)ncnc32)c1	none
Cc1cn2c(=O)cc(COc3ccc(C(C)(C)C)cc3)nc2s1	none
CNC(=O)c1ccc(NC(=O)CSCc2csc(-c3ccc(C)cc3)n2)cc1	none
O=C(CSc1nnnn1C1CC1)c1ccc(C2CCCCC2)cc1	none
COc1ccccc1C(=O)N[C@@H]1CN(Cc2ccncc2)C[C@H]1CN(C)C	KDM5B inh 22.4µM
COc1ccc(-c2nc3ccc(C)cc3c(C(=O)O)c2C)cc1	none
COc1cc(Cl)c(C)cc1NC(=O)Cn1ccn2nc(-c3ccc(F)cc3)c(CO)c2c1=O	none
CC(=O)NCCNc1cc(C)c2ccc(Cl)cc2n1	KDM5B inh 25µM

Assay outcomes: PubChem, National Center for Advancing Translational Sciences (NCATS)
